L3MBTL1 inh: inhibitors of human L3MBTL1 | Q9Y468 | AlphaScreen L3MBTL1–H3K9me1 peptide binding | Potency, µM (titrated, usually from 57.1 µM), usual class: inhibitors | 230,000 tested, 0.66% active | AID 485360; note: nearly all actives have a fitted effect of over 60% in size
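Displacement of a biotinylated histone H3(1-15) peptide monomethylated at Lys9 (75 nM) from L3MBTL1 (50 nM) was measured by AlphaScreen after a 30 min room-temperature compound incubation; cefsulodin titration served as intraplate control.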
G9a inh: blocks human histone lysine methyltransferase G9a; G9a H3K9 monomethylation, AlphaScreen, 2 h; Q96KQ7; Potency, µM (top dose mostly 102 µM), hits mostly inhibitors; 350,000 tested, 8.8% active; note: nearly all actives have a fitted effect of over 75% in size
Target sequence (Q96KQ7 913-1193 limits assumed): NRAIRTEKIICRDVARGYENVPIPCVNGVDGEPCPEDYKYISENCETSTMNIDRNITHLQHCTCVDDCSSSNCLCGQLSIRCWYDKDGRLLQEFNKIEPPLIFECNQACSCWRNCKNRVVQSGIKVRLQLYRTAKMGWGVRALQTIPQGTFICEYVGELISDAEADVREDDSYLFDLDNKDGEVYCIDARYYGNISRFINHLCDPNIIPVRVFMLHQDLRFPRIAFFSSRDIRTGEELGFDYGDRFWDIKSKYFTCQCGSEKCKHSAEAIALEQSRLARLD
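G9a (20 nM) was preincubated 15 min with compound, then reacted 2 h at room temperature with 500 nM biotin-H3K9 peptide and 20 µM SAM. Monomethyl-H3K9 detected by AlphaScreen using anti-H3K9me1 antibody.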
BAZ2B inh: inhibitors of human BAZ2B bromodomain. Q9UIF8. AlphaScreen BAZ2B-H3K14Ac peptide displacement. Potency, µM (series often up to 114 µM), usual class: inhibitors. 360,000 tested, 4.4% active; note: nearly all actives have a fitted effect of over 60% in size
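In this displacement format the biotinylated H3(5-23) peptide acetylated at Lys14 serves as ligand at 50 nM, with BAZ2B at 50 nM in PBS pH 7.4 containing 0.01% Tween-20. Donor and acceptor beads are 10 ug/mL final.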
HP1b binding inh: blocks HP1-beta chromodomain binding to methylated histone tails; 390,000 tested, 0.56% active; P83916; Potency, µM (titrated, usually from 114 µM), usual class: inhibitors; AID 540317; AlphaScreen HP1-beta / biotin-H3K9me3 peptide binding; note: nearly all actives have a fitted effect of over 70% in size
Target sequence (P83916 whole entry, looked up): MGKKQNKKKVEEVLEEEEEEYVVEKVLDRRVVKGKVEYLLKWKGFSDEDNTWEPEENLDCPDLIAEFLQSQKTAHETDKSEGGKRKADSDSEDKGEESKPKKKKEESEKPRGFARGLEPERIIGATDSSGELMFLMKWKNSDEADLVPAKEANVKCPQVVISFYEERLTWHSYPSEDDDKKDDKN
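Compound inhibition of the preformed complex between 50 nM HP1-beta and 50 nM biotinylated H3K9me3 peptide was read by AlphaScreen. Buffer was PBS pH 7.4 with 0.01% Tween-20. Incubations ran 30 min at room temperature, with 10 ug/mL donor/acceptor beads.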
JMJD2A Tudor: inhibitors of human JMJD2A Tudor domain | Potency, µM (top dose mostly 114 µM), actives largely listed as inhibitors | 390,000 tested, 4.4% active | O75164 | AID 504339 | AlphaScreen JMJD2A-Tudor / H3K4me3 peptide binding; note: nearly all actives have a fitted effect of over 50% in size
A number is an active result; – = inactive; ? = inconclusive; · = not tested or not shown; [ ] = another dose, or the depositor's remark. Sampled rows, rich in hits. Any-hit rate of the full collection: about 11%. Calls come from the whole dose curve; as a rule, active = well fitted inhibition curve with a large enough effect; inconclusive = small, poorly fitted or top-dose-only effect; inactive = no such curve, though single readings can be large or run the other way.

SMILES	L3MBTL1 inh	G9a inh	BAZ2B inh	HP1b binding inh	JMJD2A Tudor
COc1c[nH]n(-c2ccccc2)c(=O)c1=O	·	·	·	–	–
O=S(=O)(Nc1ncccn1)c1ccc(NC(=S)NCc2ccco2)cc1	·	?	–	–	–
CC(C)(C)Nc1scc(-c2ccccc2)[n+]1-c1ccccc1	·	45µM	50µM	–	–
O=C(Nc1cccc(F)c1)N1CC[C@@]2(CCCNC2)C1	·	–[12.7 µM]	·	·	·
Cc1cc(Cl)c(OCCCn2cncn2)c(Br)c1	–	–[12.7 µM]	–	–	–
Cc1ccc(C2c3c(oc4ccccc4c3=O)C(=O)N2c2nnc(C)s2)cc1 (centres undefined)	·	–	–	–	–
O=C(COCc1cc(-c2cccs2)on1)N1CCN(c2ccccc2)CC1	·	–	–	–	–
CCOC(=O)N1CCN(C(=S)NC(=O)c2nn(C)cc2Br)CC1	–	?	–	–	–
CC(=O)Nc1ccc(NC2CCCCC2NS(=O)(=O)c2ccc(Cl)cc2)cc1 (centres undefined)	·	40µM	–	–	–
O=C(O)Cn1nnc(-c2cccs2)n1	–	–	–	–	–
CSc1nc(N(CCO)CCO)c2sc3nc(-c4ccco4)c4c(c3c2n1)CCC4	2.5µM	13µM	?	11µM	–[11.4 µM]
O=C(COC(=O)CCC(=O)c1ccc(Cl)cc1)NCc1ccco1	–	50µM	·	–	?
COc1ccc(-n2c3c(cc(-c4nc(-c5ccc(Cl)cc5)cs4)c2=O)C(=O)CC(C)(C)C3)cc1Cl	·	8.9µM	–	–	–
O=C(COc1ccc(Br)cc1)NCCCn1ccnc1	·	–	56.2µM	–	–
Cc1ccc(-c2nnc(Nc3cccc(O)c3)c3ccccc23)cc1S(=O)(=O)N1CCOCC1	·	–	–	–	?
Clc1cccc(OCCn2cncn2)c1Cl	–[11.4 µM]	?	56µM	–	–[11.4 µM]
Cc1ccc(S(=O)c2ccc(NC(=O)C3CC3)cc2C#N)cc1 (centres undefined)	–	–	–	–	14.1µM
Clc1cncc(Cl)c1NNc1c2ccccc2nc2ccccc12	–	1.3µM	?	–	?
CC(C)c1cnc2c(c1SCC(=O)c1ccccc1)c(=O)n(C)c(=O)n2C	·	–	–	–	–
COc1ccccc1-c1nc(=S)c(C(C)=O)c(C)[nH]1	?	·	–	–	–
CC(C)C1Nc2ccc(S(N)(=O)=O)cc2C2C=CCC21 (centres undefined)	–	1.4µM	?	–	?
COc1cc(CN(C(=O)c2oc3ccccc3c2C)C2CCS(=O)(=O)C2)cc(OC)c1OC (centres undefined)	·	–	–	–	–
Cc1ccc(NC2c3ncccc3C(=O)N2c2ccccc2C)cc1C (centres undefined)	?	?	20µM	–	11.2µM
COc1ccccc1N1CCN(C(=O)COc2ccc(S(=O)(=O)NC(C)(C)C)cc2)CC1	–	–	–	·	·
Oc1ccc(Br)cc1CN1CCCCCCC1	·	?	50µM	–	6.3µM
SMILES	L3MBTL1 inh	G9a inh	BAZ2B inh	HP1b binding inh	JMJD2A Tudor
CCn1c(SCC(N)=O)nc2sc3c(c2c1=O)CCN(C)C3	–	56.2µM	–	–	–
COc1ccc(S(=O)(=O)c2nnn(-c3cc(Cl)c(OC)cc3OC)c2C)cc1	·	–	–	–	–
CC(=O)Nc1ccc(NC(=O)c2cccc(-c3cc4ccccc4oc3=O)c2)cc1	–	–	–	–	–
OC(COCC1COc2ccccc2O1)CN1CCN(c2ccccc2)CC1 (centres undefined)	–	–[0.501 µM]	79µM	–	?
CCCCN1C(=O)N(C)C2NC(=O)NC21 (centres undefined)	·	–[12.7 µM]	–	–	–
Cc1ccc(NC(=O)N2CCN(c3nnc(C)c4c(C)n(-c5ccccc5)nc34)CC2)c(Cl)c1	·	–	–	–	–
C/C(=N\NS(=O)(=O)c1cccc([N+](=O)[O-])c1)c1cccnc1	–	32µM	–	–	–
CC1=C/C(=C\C=C(C#N)C#N)N(C)c2ccccc21	–	–	–	–	–
CN(C)CCNc1nc2sc3c(c2c(=O)n1Cc1ccccc1)CCCCC3	·	?	35.5µM	–	50.1µM
Cc1c(N2C(=O)c3ccc(Br)cc3C2=O)c(=O)n(-c2ccccc2)n1C	–	–	–	–	–
O=C(Nc1nnc(-c2ccco2)s1)C1CCN(S(=O)(=O)c2ccc(Cl)cc2)CC1	–	–	–	–	–
CC1CN(C(=O)N2c3ccccc3Sc3ccccc32)CC(C)O1 (centres undefined)	–	–	89µM	–	–
COc1ccc(CCNC(=O)c2cnc3ccc(C)cn3c2=O)cc1	·	–	–	–	–
Nc1c(C(=O)Nc2ccccc2)sc2nc(-c3cccnc3)ccc12	·	?	–	·	·
O=C(NCCN1CCOCC1)C1CCN(S(=O)(=O)N2CCCCC2)CC1	–	–	–	–	–
CCOC(=O)N1CCN(C(=S)NC(=O)c2ccc(F)cc2)CC1	–	28.2µM	?	–	–
CC(C)N1CCN(S(=O)(=O)c2ccccc2)CC1	–	22.4µM	?	?	28.2µM
CC1CC(C(F)F)n2nc(C(=O)O)cc2N1 (centres undefined)	·	–	–	–	20µM
O=C(NCSc1ccnc(SCNC(=O)c2ccccc2)n1)c1ccccc1	–	3.98µM	–	–	–
Cc1ccc(CN2CCCn3nc(C(=O)NCc4ccc(OC(C)C)cc4)cc3C2=O)cc1	·	–	–	–	–
O=C(Cn1nc2ccccc2n1)N/N=C/c1cc(Cl)cc([N+](=O)[O-])c1O	–	40µM	20µM	–	50µM
Cc1ccc(Cn2c(C)c3cnn(CC(=O)NCCc4ccc(Cl)cc4)c(=O)c3c2C)cc1	·	–	–	–	–
CCCCOc1ccc(C(=O)NCC(=O)N(C)CC(=O)Nc2ccc(N3CCOCC3)cc2)cc1	–	25µM	–	–	–
Clc1ccc(SCCn2cncn2)cc1	·	?	?	?	45µM
COc1ccc(OC)c(NC(=O)CN(C)S(=O)(=O)c2ccc(C(=O)N3CCOCC3)s2)c1	·	–	–	–	–
Cc1ccc(CNC(=O)c2nn(C)c(C)c2[N+](=O)[O-])cc1	–	–	–	–	–
O=C(c1csnn1)N1CCC2(CCCN(c3ccncc3)C2)CC1	·	–[12.7 µM]	·	·	·

Bioassay records from PubChem.
